From PubChem BioAssay (EPA / NIEHS) come the findings set out here.

The source made the active and inactive calls. How the source made its calls: active means hit-call score of the fitted dose curve at least 0.9, where 1 is the maximum; inactive means score below 0.9.

For orientation: AC50 means the concentration giving half of the maximal activity seen.

Read-out in the experiment: Cyclin D2 (CCND2), CCND2 (gene 894)
Put plainly: LTEA_HepaRG_CCND2: Life Technologies and Expression Analysis (LTEA) Assay for Cyclin D2 (CCND2) using HepaRG (AID 2283449).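 Further: CCND2 transcript measured by TaqMan qRT-PCR and normalised to three housekeeping genes.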 Particulars: mRNA level, 48 h; actives raise or lower the signal. The protocol: LTEA_HepaRG is a cell based, multiplexed-readout assay that uses HepaRG, a human liver cell line, with measurements taken at 48 hours after chemical dosing on a 96-well plate.LTEA_HepaRG_CCND2 is one of 102 assay component(s) measured in the LTEA HepaRG cell culture assay. It is a marker of Cell proliferation, survival, death.Data from the assay component LTEA_HepaRG_CCND2 was analyzed into 1 endpoint. This assay endpoint, LTEA_HepaRG_CCND2, was analyzed with bidirectional fitting relative to DMSO as the negative control and baseline of activity. Using a type of inducible reporter, measures of mRNA induction for gain or loss-of-signal activity can be used to understand regulation of transcription factor activity. To generalize the intended target to other relatable targets, this assay endpoint is annotated to the cell cycle intended target family, where the subfamily is Cell proliferation, survival, death.
A total of 1060 chemcials from the ToxCast library were tested in eight-point concentration-response experiments. Cell culture and cytotoxicity assays were conducted at Thermo Fisher Scientific's Custom Services facility (Madison, WI). A single lot of human HepaRG cells (Thermo Fisher Scientific, Frederick, MD) was used for the cell culture experiments. 96-well format collagen type I coated plates of human HepaRG cells were prepared using established methods. Briefly, cryopreserved HepaRG cells were thawed, plated at a density of approximately 100,000 cells/well in HepaRG Thaw, Plate, and General Purpose media (HPRG770, Thermo Fisher Scientific), and incubated for 48 hours. 0.5% DMSO was selected as vehicle control to balance the requisite need of DMSO in HepaRG cultures to maintain differentiation (for example, baseline metabolism, proportions of hepatocytes vs. cholangiocytes), while enabling further hepatic receptor pathway activation (for example, PXR and CAR) in response to chemical exposure. 48 hours after plating, the culture medium was replaced with HepaRG Serum-Free Incudtion Media. Cells were exposed to each test chemical in duplicate and maintained in CO2 incubators for another 48 hours. Chemical plates were thawed to room temperature and 200x concentrations of treatment groups were prepared. 8-point conentration-reponse curves were made with the highest exposure at 100 uM, followed by half-log dilutions, all in 0.5% DMSO. Each test plate contained variouse controls, induction positive controls (1mM phenobarbital), cytotoxicity positive controls ([…] aflatoxin B1), vehicle controls (0.5% DMSO), and total lysis controls (0.5% DMSO). Cell morphology images were taken using an Essen IncuCyte FLR automated microscope, with six 96-well plates imaged in about 24 minutes. Images were captured and exported and JPEG files. Spent culture media was transfered to black-well plates for the LDH assay, and remaining media was sorted at -80 C for later use. Cells were treated with RLT buffer and frozen until shipped for gene expression analysis. Total RNA was isolated from the cell suspension in 75 uL of Buffer RLT (Qiagen, Germantown, MD 20874) by Quintiles/Expression Analysis (Durham, NC) using a custom isolation procedure. Total RNA from each plate well was transferred to a preamplification plate. Fluidigm's 96.96 Dynamic ArrayTM (Fluidigm, Amsterdam, the Netherlands) technology was used for gene expression analyses by quantitative reverse transcription polymerase chain reaction (qRT-PCR, performed by Quintiles/Expression Analysis, Durham, NC)89. Standard TaqManTM Assays (Applied Biosystems/ThermoFisher Scientific, Foster City, CA) were used to assess the expression of 93 genes selected based on their selectivity and sensitivity to important hepatic receptors known to be modulated by environmental chemicals; importance in human hepatocyte functionality; and hepatotoxicity. […]
As to `OCC(CO)n1cnc(-c2ccc(F)cc2)c1-c1ccnc(Oc2ccccc2)n1`, the call was inactive.

As for `CCCCOC(=O)CCCCC(=O)OCCCC`, the compound was classed as inactive.

As for `Nc1nc(=S)c2[nH]cnc2[nH]1`, the call was inactive.

In the case of `CC(C)(C)c1ccccc1`, the call was inactive.

On to `CC(COCC(C)OC(=O)c1ccccc1)OC(=O)c1ccccc1` (stereo not given), for which the compound was classed as inactive.

With `CCCCC(CC)COP(=O)(OCC(CC)CCCC)OCC(CC)CCCC` (stereo not given), the outcome was inactive.

On to `Nc1nc(Cl)nc2c1ncn2[C@H]1C[C@H](O)[C@@H](CO)O1`, for which the outcome was inactive.

`O=C1c2c(O)cccc2Cc2cccc(O)c21`: the call was inactive.

`NC=O`: the compound was called inactive.

As for `CC(=O)S[C@H](C(=O)N[C@H]1Cc2ccccc2[C@H]2CCC[C@@H](C(=O)O)N2C1=O)C(C)C`, the outcome was inactive.

Consider `CC(=O)OC1CC(C)OC(C)O1` (stereo not given), for which the result was inactive.

In the case of `O=C1CCCCC1`, the compound was classed as inactive.

For the compound `CC(C)(O)c1ccc(CNC(=O)c2cccnc2Oc2ccc(F)cc2)cc1`, the call was inactive.

As to `NC1CCCCC1`, the call was inactive.

For the compound `C=CCCCCCCCCCCCC`, the compound was classed as inactive.

As to `O=C(Oc1ccccc1)c1cccc(C(=O)Oc2ccccc2)c1`, the outcome was inactive.

`NCCOCCOCCN`: the call was inactive.

On to `COC(=O)CCCC(=O)OC`, for which the compound was classed as inactive.

With `CC(=O)[C@@]1(O)CC[C@H]2[C@@H]3CCC4=CC(=O)CC[C@]4(C)[C@H]3CC[C@@]21C`, the outcome was inactive.

Regarding `CCCCCCCC(=O)OC`, the compound was called inactive.

Take `Cn1cnc2c1c(=O)[nH]c(=O)n2C`: the compound was classed as inactive.

`CC(C)c1cccc(C(C)C)c1NC(=O)NS(=O)(=O)c1cc(C(C)(C)O)co1`: the outcome was inactive.

For `CN(C)C(=O)NC1(c2ccccc2)CCN(CC[C@@]2(c3ccc(F)c(F)c3)CN(C(=O)c3ccccc3)CCO2)CC1`, the result was inactive.

For `Cc1cn([C@H]2C=C[C@@H](CO)O2)c(=O)[nH]c1=O`, the outcome was inactive.

Consider `CCCC(=O)O`, for which the compound was classed as inactive.

With `CCCCCCC(CCCCCCCCCCC(=O)OCC(COC(C)=O)OC(C)=O)OC(C)=O` (stereo not given), the result was inactive.

Take `CO[C@@H]1COCC[C@@H]1N[C@@H]1CC[C@@](C(=O)N2CCc3ncc(C(F)(F)F)cc3C2)(C(C)C)C1`: the result was inactive.

As to `CC(C)NCC(O)c1ccc(O)c(O)c1` (stereo not given), the compound was called inactive.

In the case of `CCCCc1nc2cccnc2n1Cc1ccc(-c2ccccc2-c2nnn[nH]2)cc1`, the call was inactive.

For the compound `CC1(C)C(=O)NC(=O)N1CO`, the result was inactive.

For the compound `CC(=O)O[C@]1(C(C)=O)CC[C@H]2[C@@H]3C=C(Cl)C4=CC(=O)[C@@H]5C[C@@H]5[C@]4(C)[C@H]3CC[C@@]21C`, the AC50 is 7.8 nM (active).

`C/C=C/C=C/C(=O)O`: the compound was classed as inactive.

For `Cc1ccc(-c2cc(C(F)(F)F)nn2-c2ccc(S(N)(=O)=O)cc2)cc1`, the call was inactive.

Take `CCN(CC)CCOc1ccc(C(=C(Cl)c2ccccc2)c2ccccc2)cc1`: the result was inactive.

Regarding `O=C(O)CN(CC(=O)O)CC(=O)O`, the result was inactive.

As for `CCCC[C@H]1CN(CC2CCOCC2)C(=O)OC12CCN(C1(C)CCN(C(=O)c3c(C)ncnc3C)CC1)CC2`, the compound was called inactive.

On to `Cc1cc(SC2=C(O)C[C@@](CCc3ccc(N)cc3)(C(C)C)OC2=O)c(C(C)(C)C)cc1CO`, for which the result was inactive.

Consider `CC(C)c1cccc(C(C)C)c1`, for which the result was inactive.

Take `CCC(C)N(C)C(=O)c1cc2ccccc2c(-c2ccccc2Cl)n1` (stereo not given): the compound was classed as inactive.

Regarding `S=c1[nH]c2ccccc2s1`, the result was inactive.
